Data from PubChem BioAssay AID686979 (National Center for Advancing Translational Sciences (NCATS), 2013).
The whole screen tested about 420,000 compounds, of which about 50,000 (12%) were called active. Another 26% or so got no clear call; they are omitted. This is one part of a sample in which actives are shown more often than they occur. Values without a mark were called inactive. The call rests on the fitted dose curve; in most records, active means well fitted inhibition curve with a large enough effect; inconclusive means small, poorly fitted or top-dose-only effect; inactive means flat fitted curve, though single readings scatter.

Assay: qHTS for Inhibitors of human tyrosyl-DNA phosphodiesterase 1 (TDP1): qHTS in cells in presence of CPT; further: nearly all actives have a fitted effect of over 55% in size
Settings: chicken DT40 Tdp1-/-;hTDP1 cells + 20 nM CPT, ATP luminescence, 48 h; series mostly up to 46.2 µM; activity change, negative = growth inhibition: at the top concentration
Procedure, shortened: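 Chicken DT40 Tdp1-/- cells complemented with human TDP1, 400 cells/well, exposed to compounds plus 20 nM camptothecin for at least 48 h at 37 C; viability read as ATP content by CellTiter-Glo luminescence.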
On the % scale 0 is the no-effect control and ±100 the full control effect; potency means the concentration at half of the fitted maximal effect.

Structure (SMILES) | activity change, negative = growth inhibition [%] | Potency
CN(C(=O)c1c(Cl)cnn1C)C12CC3CC(CC(C3)C1)C2 | 6.33 | 
CCS(=O)(=O)N1Cc2ccccc2CC1C(=O)Nc1ccc(OC)cc1OC (stereo unspecified) | -16.2 | 
CC(=O)Nc1cccc(-c2ccnc3c2CC(C)(C(=O)NCc2ccccc2)O3)c1 (stereo unspecified) |  | 0.82 µM (active)
Cc1cc(O)ccc1-c1cnc2ccccc2n1 | -26.9 | 
Cn1cc(C(=O)NCc2ccccc2F)cn1 | -0.179 | 
Clc1ccc(Nc2ncnc3c2nnn3Cc2ccccc2)cc1 | -12.7 | 
COc1ccc(N2CCN(c3ccc([N+](=O)[O-])cc3Cl)CC2)cc1 | -8.72 | 
CC[C@]1(O)CC2CN(CCc3c([nH]c4ccccc34)[C@@](C(=O)OC)(c3cc4c(cc3OC)N(C=O)[C@H]3[C@@](O)(C(=O)OC)[C@H](OC(C)=O)[C@]5(CC)C=CCN6CC[C@]43[C@@H]65)C2)C1 (stereo partly specified) |  | 0.146 µM (active)
CC(=O)c1ccc(Cc2ncc(C(F)(F)F)cc2Cl)s1 | -6.15 | 
O=C(CSc1nc(-c2ccco2)cc(C(F)(F)F)n1)N1CCc2ccccc2C1 | -27.6 | 
COC(=O)C[C@@H]1C=C[C@@H](NC(=O)c2ccc3c(c2)OCO3)[C@@H](CO)O1 | -1.27 | 
NC(=S)N/N=C/c1ccc([N+](=O)[O-])cc1 | -18.6 | 
CSCCC(NC(=O)c1ccco1)C(=O)Nc1cc(C)ccn1 (stereo unspecified) | -18.2 | 
CCC1=NN(C(=O)Cc2ccc([N+](=O)[O-])cc2)C(O)(c2ccc(Br)cc2)C1 (stereo unspecified) | 1.79 | 
Cc1noc(C)c1S(=O)(=O)N(C)C[C@H]1Oc2ccc(NC(=O)C3CC3)cc2C(=O)N([C@H](C)CO)C[C@@H]1C | -15.8 | 
COc1ccc(CCNc2nc(C)cc(C)n2)cc1OC | 1.65 | 
O=C(c1ccc[nH]c1=S)N1CCN(S(=O)(=O)c2ccc(Br)cc2Cl)CC1 | -0.528 | 
COc1cc(CO)ccc1OCC(=O)Nc1cccc2ccccc12 | -13.7 | 
Cc1ccc(-c2ccc(/C=N/NC(=O)CN3CCOCC3)o2)cc1[N+](=O)[O-] |  | 23.1 µM (active)
CCc1ccc(C2C(C#N)=C(N)N(N(C)C)C3=C2C(=O)CCC3)s1 (stereo unspecified) | -18.2 | 
CC(=O)NC12CC3CC(C1)CC(C(=O)N1CCN(S(=O)(=O)c4cccs4)CC1)(C3)C2 | -8 | 
Cc1ccc(NS(=O)(=O)c2ccc(C(=O)NCCCN3CCOCC3)cc2)cc1 | -19.6 | 

Structure (SMILES) | activity change, negative = growth inhibition [%] | Potency
Cc1cc(NC(=O)CCC2COc3ccccc3O2)no1 (stereo unspecified) | -7.12 | 
O=C(OCCN1C(=O)c2ccccc2C1=O)Oc1ccccc1 | -3.35 | 
C=CCn1c(SCC(=O)NCC2CCCO2)nc2sc(C)c(C)c2c1=O (stereo unspecified) | -25.8 | 
Cc1ccc(NC(=O)CCN2C(=O)c3ccccc3C2=O)cc1C | -4.36 | 
Cc1ccccc1NC(=S)Nc1cccc([N+](=O)[O-])c1 | -26 | 
CN1CCN(c2ccc(S(=O)(=O)N3CCOCC3)cc2NC(=O)CCc2ccccc2)CC1 | 0.451 | 
Cc1ccc2oc(=O)ccc2c1 | 13.3 | 
CCOC(=O)C1CCCN(C(=O)c2cncc(Br)c2)C1 (stereo unspecified) | -10.2 | 
CC(C)c1cc(C(=O)N/N=C/C(Br)=C/c2ccccc2)n[nH]1 |  | 2.31 µM (active)
CCOc1cc(C(=O)O)ccc1OCCOc1ccccc1 | 11.7 | 
COc1ccc(C2/C(=C(/O)c3ccccc3)C(=O)C(=O)N2C)c(OC)c1 (stereo unspecified) | 0.256 | 
CC(=O)NCC(=O)N1CCC(n2nccc2NC(=O)CCCc2ccccc2)CC1 | -1.7 | 
Cc1noc(C)c1C(=O)N1CCC1(C)C(=O)NS(=O)(=O)c1ccc(C#N)cc1 (stereo unspecified) | 10.7 | 
O=C(Nc1cccc(NC(=O)c2ccccc2[N+](=O)[O-])c1)c1ccccc1Cl | -11.1 | 
COc1ccc(S(=O)(=O)N(C)C[C@@H]2Oc3ccc(NS(=O)(=O)c4cn(C)cn4)cc3C(=O)N([C@@H](C)CO)C[C@@H]2C)cc1 | -5.54 | 
O=C(NCCN1CCOCC1)Nc1cccc(Cl)c1 | 7.86 | 
COc1cc(NC(=O)c2cccs2)ccc1NC(=O)c1ccccc1Cl | -14.7 | 
COC(=O)c1c(NC(=O)c2ccccc2F)sc2c1C(C(=O)OC)CC2 (stereo unspecified) | -29 | 
CN1OC[C@@H]2CN(C(=O)c3cccc4ccccc34)[C@H](c3ccc(N4CCCCC4)cc3)C[C@@H]21 | -8.28 | 
CCCCSc1ncnc2c1sc1nc(N3CCOCC3)c3c(c12)CCCC3 | -0.216 | 
Nc1nc2ncccn2c1-c1ccccc1 | 6.86 | 
COc1ccc(N2CCN(C(=O)c3c(C)oc4nc(C)nc(N5CCCC5)c34)CC2)cc1 | -8.38 | 

Structure (SMILES) | activity change, negative = growth inhibition [%] | Potency
COC(=O)c1ccc(CSc2nc3cc(Cl)ccc3o2)cc1 | -6.06 | 
CNC1(c2nnnn2-c2c(C)cccc2C)CCOC(C)(C)C1 (stereo unspecified) | -0.779 | 
O=C(c1cn2ccccc2n1)N1CCc2c([nH]c3ccccc23)C1c1ccccn1 (stereo unspecified) | -7.37 | 
CCN1CCC(O)(/C=C/c2ccc(C)cc2)C(C(=O)/C=C/c2ccc(C)cc2)C1 (stereo unspecified) |  | 3.66 µM (active)
O=C(NNC(=S)NC(=O)c1cn(-c2ccccc2)nc1-c1ccccc1)c1ccncc1 |  | 14.6 µM (active)
Cc1ccccc1NCC(=O)N/N=C\c1ccc([N+](=O)[O-])s1 |  | 8.2 µM (active)
O=C(NCCS(=O)(=O)N1CCN(c2ccccc2)CC1)c1cc(=O)c2ccccc2o1 | -29.6 | 
C[C@H]1CN([C@@H](C)CO)C(=O)CCCn2cc(nn2)CO[C@@H]1CN(C)C(=O)Nc1ccccc1 | 8.28 | 
CC1(c2nnc(-c3ccncc3)o2)CC(c2cccnc2)=NO1 (stereo unspecified) | 1.74 | 
O=C(NC1CC(=O)N(c2ccccc2)C1)c1ccco1 (stereo unspecified) | 9.32 | 
O=C(COC(=O)CCc1nc2ccccc2c(=O)[nH]1)Nc1ccc(N2CCOCC2)cc1 | -14.7 | 
O=C(CSc1ncc(CO)n1Cc1ccc(F)cc1)NCc1ccco1 | -8.88 | 
COc1ccc(-n2c(C)cc(C(=O)CN3C(=O)NC4(CCc5ccccc54)C3=O)c2C)cc1 (stereo unspecified) |  | 14.6 µM (active)
CCOc1ccc(/C=C(\C#N)c2nc3ccccc3c(=O)[nH]2)cc1OC | -12.3 | 
COc1ccc(N(C(=O)c2snc(C(N)=O)c2N)C(C(=O)NC2CCCC2)c2ccco2)cc1OC (stereo unspecified) | 5.11 | 
CN1CCNC(=O)C1CC(=O)NCCC1=CCCCC1 (stereo unspecified) | -0.969 | 
O=C1c2cccc3c([N+](=O)[O-])ccc(c23)C(=O)N1CC1CCCO1 (stereo unspecified) |  | 6.51 µM (active)
Cc1ccc(/C=C2\CCn3c2nc2cc(C(=O)O)ccc2c3=O)c(C)c1 | -6.72 | 
CC(C)(C(=O)NO)c1ccccc1 | -26.7 | 
Cc1cc(C(=O)Nc2c(C)n(C)n(-c3ccccc3)c2=O)cs1 | -15 | 
Cc1cc(C)cc(NC(=O)Cn2nc(N3CCN(c4ccccc4)CC3)ccc2=O)c1 | -28.9 | 
COc1ccc(-n2ccn(CC(=O)Nc3ccc(C)c(C)c3)c(=O)c2=O)cc1OC | -3.68 | 

Structure (SMILES) | activity change, negative = growth inhibition [%] | Potency
Cc1ccc(S(=O)(=O)NCC(=O)NNC(=O)c2ccc(Br)cc2)cc1C | 8.9 | 
Cc1c(NC(=O)c2coc(=O)c(Br)c2)c(=O)n(-c2ccccc2)n1C |  | 2.59 µM (active)
CCN(CCCNC(=O)c1c(C)oc2ncn(CC(C)C)c(=O)c12)Cc1ccccc1 | 0.204 | 
O=C(OCc1nnc(-c2ccccc2)o1)c1cc(=O)[nH]c2ccccc12 | -0.538 | 
Cc1ccccc1Nc1nc(N)nc(CSc2nnc3ccccn23)n1 | 0.37 | 
CN(C)C(=O)c1ccc2c(c1)C1C3CCC(C3)C1C(c1ccccc1)N2 (stereo unspecified) |  | 16.4 µM (active)
O=C(NCc1ccccc1Cl)C1CCCN1S(=O)(=O)c1ccc(F)cc1 (stereo unspecified) | -27.9 | 
CCCCN(CC(=O)NC(C)(C)C)C(=O)C(=O)Nc1ccc2c(c1)OCCO2 | 1.35 | 
CN(C)N=Nc1ccc2nc[nH]c2c1 | -13.5 | 
CCOc1ccccc1NC(=O)C1CCCN(S(=O)(=O)c2cn(C)cn2)C1 (stereo unspecified) | 13.4 | 
COc1cccc(NC(=O)CN(C)C(=O)Cc2ccc(Cl)cc2Cl)c1 | -14.2 | 
CC(C)=CC1C(C(=O)O)C1(C)C (stereo unspecified) |  | inactive
CCCn1c(=N)n(CC(O)COc2ccccc2OC)c2ccccc21 (stereo unspecified) |  | 11.6 µM (active)
O=[N+]([O-])c1ccc(/C=C/c2ccc3cccnc3c2)cc1 |  | 7.94 µM (active)
CC1C(=O)N(Cc2cn(CC3CCCCC3)nn2)CCS(=O)(=O)N1Cc1ccc(-c2cccc(N(C)C)c2)cc1 (stereo unspecified) |  | 4.61 µM (active)
O=C(N/N=C/c1ccc(O)c2ccccc12)c1cccnc1 | -13.9 | 
COc1cc2c(cc1OC)C(c1ccc(C)o1)CC(=O)N2 (stereo unspecified) | 10.7 | 
CCc1nc2ccc(C(=O)NC3CCN(Cc4ccccc4)CC3)cn2c1N(C)CCN1CCOCC1 | -5.59 | 
CCOC(=O)C1CCCN(C(=O)Cn2ncc3c(C)n(Cc4ccc(F)cc4)c(C)c3c2=O)C1 (stereo unspecified) |  | 14.6 µM (active)
O=C(O)c1ccc(NC(=O)c2cn(-c3ccccc3)nc2-c2ccc(Cl)cc2)cc1 |  | 20.6 µM (active)
COc1ccc(OC)c(/C(C)=N\NC(=O)c2cc3cc(Cl)ccc3n2C)c1 |  | 5.8 µM (active)
CC1(C)Cc2cccc(OCC(=O)NCc3ccccc3)c2O1 | -13.5 | 

Structure (SMILES) | activity change, negative = growth inhibition [%] | Potency
CCC(C)[C@H]1COCCS(=O)(=O)N1Cc1ccc(C)cc1 (stereo partly specified) | -18.2 | 
COC(=O)c1cn(CC(=O)NCc2cccs2)c2ccccc12 | -11 | 
C/C(N)=C(/C#N)C(=O)COC(=O)C1CCN(C(=O)c2ccc(Cl)cc2)CC1 | 1.82 | 
C=CCC(NC(=O)Cc1ccccc1)C(=O)NCCC (stereo unspecified) | -4.46 | 
COc1ccc(Cl)cc1C(=O)OCC(=O)NCc1cccs1 | -0.547 | 
Cc1cccc2c(=O)cc(CSc3ccccc3NC(=O)C(C)C)[nH]c12 | -5.53 | 
CCCCCCNC(=O)O[C@H]1CN(C(=O)OC(C)C)N(C(=O)OC(C)C)[C@@H]2CN(S(=O)(=O)c3ccc(C)cc3)C[C@]12O |  | 18.4 µM (active)
Cc1cccn2c(=O)c3cc(C(=O)NC4CCCCC4)sc3nc12 | -26.2 | 
O=[N+]([O-])c1ccccc1SNc1ccccn1 |  | 20.6 µM (active)
C[n+]1ccc(C(=O)NCc2ccccc2)cc1 | 2.67 | 
CC(C)c1ccc(OCC(O)CN2CCN(c3ccccn3)CC2)cc1 (stereo unspecified) |  | 25.9 µM (active)
CCCCC(=O)N/N=C(\C)CC(=O)Nc1cc(Cl)ccc1OC | -9.87 | 
COc1ccc(Cl)cc1CSc1ncn[nH]1 | 0.877 | 
O=C(Nc1cccc(F)c1)NC1CCCCCCC1 |  | 18.4 µM (active)
COC(=O)c1ccc(C(=O)OC)c(NC(=S)N2CCN(c3ccc(F)cc3)CC2)c1 | -26.1 | 
COc1cc(NC(=O)Cn2nc(-c3ccc(C)c(C)c3)ccc2=O)cc(OC)c1 |  | 20.6 µM (active)
COc1ccccc1C(=O)N1C(CC(=O)Nc2ccccc2C)C(=O)NC2CCCCC21 (stereo unspecified) | -19 | 
CCc1ccc(N2CC(C(=O)Nc3ccc(S(=O)(=O)Nc4nccs4)cc3)CC2=O)cc1 (stereo unspecified) | -16 | 
